# Structures can show the parent of a compound that is named as a salt.
# System: Saccharomyces cerevisiae BY4741 SeMeCo community
# Assay: z-score of subpopulation abundance vs DMSO median, subpopulation auxotrophic for HL; higher = larger share of this subpopulation than in DMSO controls
# Conditions: 10 µM; 24 h; SM minimal medium; subpopulation (auxotrophy): HL
# Description: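 Fluorescent four-plasmid SeMeCo (self-establishing metabolically cooperating S. cerevisiae BY4741 community; plasmids pH-mRuby2, pL-mWasabi, pU-eCFP, pM-TagRFP657) was grown 24 h in minimal SM medium with each Selleck FDA-approved drug at 10 µM in 384-well plates. Cells were fixed and imaged by high-content confocal microscopy. For each auxotrophic subpopulation (and the prototroph), a z-score gives the deviation from the DMSO vehicle-control population median.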
row,Compound,z-score of subpopulation abundance
1,C[CH2][Hg][S]c1ccccc1C(=O)[O-].[Na+] [Thimerosal],11.9
2,N[C@@H]1C[C@H]1c1ccccc1 [Tranylcypromine (2-PCPA) HCl],-0.72
3,C[C@H]1O[C@H](O[C@H]2[C@H](O)[C@@H](O)[C@@H](O)[C@H](O)[C@@H]2O)[C@@H](N)C[C@@H]1NC(=N)C(=O)O [Kasugamycin hydrochloride],-0.07
4,CCCN1C[C@H](CSC)C[C@@H]2c3cccc4[nH]cc(c34)C[C@H]21 [Pergolide Mesylate],-0.35
5,C[C@@H]1O[C@@H](O[C@H]2C[C@@H](O)[C@]3(CO)[C@H]4[C@H](O)C[C@]5(C)[C@@H](C6=CC(=O)OC6)CC[C@]5(O)[C@@H]4CC[C@]3(O)C2)[C@H](O)[C@H](O)[C@H]1O [Ouabain],-1.05
6,CC(C)=CCOc1c2occc2cc2ccc(=O)oc12 [Imperatorin],0.34
7,COc1ccc(C=O)cc1 [p-Anisaldehyde],-0.29
8,CCN(C)C(=O)Oc1cccc([C@H](C)N(C)C)c1 [Rivastigmine Tartrate],0.04
9,CC[C@H]1[C@@H]2C[C@H]3[C@@H]4N(C)c5ccccc5[C@]45C[C@@H]([C@@H]2[C@H]5O)N3[C@@H]1O [Ajmaline],-1.02
10,C=C(C)[C@H]1Cc2c(ccc3c2O[C@@H]2COc4cc(OC)c(OC)cc4[C@@H]2C3=O)O1 [Rotenone (Barbasco)],0.53
11,CN(C)[C@@H]1C(=O)C(C(N)=O)=C(O)[C@@]2(O)C(=O)C3=C(O)c4c(O)cccc4[C@@](C)(O)[C@H]3C[C@@H]12 [Tetracycline HCl],0.29
12,CC(NC(C)(C)C)C(=O)c1cccc(Cl)c1 (stereo not given) [Amfebutamone (Bupropion) HCl],0.03
13,COc1ccc2c3c([nH]c2c1)C(C)=NCC3 [Harmaline],1.95
14,C=C[C@H]1CN2CC[C@H]1C[C@H]2[C@H](O)c1ccnc2ccccc12 [Cinchonidine],-0.64
15,CN(C)C(=O)Oc1ccc[n+](C)c1 [Pyridostigmine Bromide],0.3
16,O=C(O[C@H]1C[N+]2(CCCOc3ccccc3)CCC1CC2)C(O)(c1cccs1)c1cccs1 [Aclidinium Bromide],-1.16
17,C=CN1CCCC1=O.II [Povidone iodine],2.13
18,CC(C)(O)C(Cl)(Cl)Cl [Chlorobutanol],-0.54
19,C[C@@H]1CC[C@H]2[C@@H](C)C(=O)O[C@@H]3O[C@@]4(C)CC[C@@H]1[C@]32OO4 [Artemisinin],-0.27
20,CN1[C@@H]2C[C@@H](OC(=O)[C@H](CO)c3ccccc3)C[C@H]1[C@@H]1O[C@@H]12 [Scopolamine HBr],-0.91

row,Compound,z-score of subpopulation abundance
1,C[N+](C)(C)CCCCCCCCCC[N+](C)(C)C [Decamethonium Bromide],-0.3
2,O=c1cccc2n1C[C@@H]1CNC[C@H]2C1 [Cytisine],-0.4
3,NC(=O)CN1CCCC1=O [Piracetam],0.98
4,CN[C@@H]1[C@@H](O)[C@@H](O[C@@H]2[C@@H](O)[C@H](O[C@H]3O[C@H]([C@@H](C)O)[C@@H](O)[C@H](O)[C@H]3N)[C@@H](N)C[C@H]2N)OC[C@]1(C)O [Geneticin (G418 Sulfate)],-0.02
5,C=CCN1C[C@H](C(=O)N(CCCN(C)C)C(=O)NCC)C[C@@H]2c3cccc4[nH]cc(c34)C[C@H]21 [Cabergoline],-0.49
6,"NCC(O)c1ccc(O)cc1 (racemic) [(+,-)-Octopamine HCl]",-1.17
7,CNC1CC(N)C(O)C(OC2OC(CO)C(O)C3OC4(OC(C(N)CO)C(O)C(O)C4O)OC23)C1O (stereo not given) [Hygromycin B],-0.22
8,CC(=O)OCC1=C(C(=O)O)N2C(=O)C(N)C2SC1 (stereo not given) [7-Aminocephalosporanic acid],-0.23
9,CCN(C)C(=O)Oc1cccc([C@H](C)N(C)C)c1 [Rivastigmine],-0.54
10,CCC1=C[C@H]2CN3CCc4c([nH]c5ccccc45)[C@](C(=O)OC)(C2)[C@H]13 [Catharanthine],-1.12
11,CC(=O)O[C@H]1C[C@@H]2CC[C@@H]3[C@H](CC[C@@]4(C)[C@H]3C[C@H]([N+]3(C)CCCCC3)[C@@H]4OC(C)=O)[C@@]2(C)C[C@@H]1[N+]1(C)CCCCC1 [Pancuronium dibromide],0.38
12,CC1(C)SC2C(N)C(=O)N2C1C(=O)O (stereo not given) [6-Aminopenicillanic acid],-0.37
13,CCCCCCCCCCCCCCCC[n+]1ccccc1 [Cetylpyridinium Chloride],13.5
14,CCOC(=O)Nc1ccc(NCc2ccc(F)cc2)cc1N [Retigabine],0.75
15,CN1c2ccccc2C(NCCCCCCC(=O)O)c2ccc(Cl)cc2S1(=O)=O (stereo not given) [Tianeptine sodium],-0.07
16,CCN1CC2(OC(=O)c3ccccc3NC(C)=O)CCC(OC)C34C1C(CC23)C1(O)CC(OC)C2CC4C1(O)C2OC (stereo not given) [Lappaconitine],-0.26
17,CN1[C@@H]2CC[C@H]1C[C@@H](OC(=O)[C@H](CO)c1ccccc1)C2 [Hyoscyamine],-0.72
18,Nc1nc(N)nc(NC2CC2)n1 [Cyromazine],-0.97
19,COc1ccc2c(c1)[C@]13CCCC[C@@H]1[C@H](C2)N(C)CC3 [Dextromethorphan hydrobromide hydrate],-0.33
20,CN1C(=O)COc2c(C(=O)NC3CN4CCC3CC4)cc(Cl)cc21 (stereo not given) [Azasetron HCl],1.41

# From the supplement of paper PMC8975748
